Experimental data as given in the supplement of paper PMC11001985.

compound: C#CCNC(=O)CCSSCCC(=O)NCCc1ccc(C=O)c(C=O)c1; experiment: lysine labeling ratio R10:1 (500 µM / 50 µM probe), SILAC-ABPP in living cells; higher = lower intrinsic lysine reactivity toward the probe, active = 2 or less; conditions: HeLa; probe concentrations 500 vs 50 µM
Summary of the method: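 An alkyne-tagged lysine probe with a disulfide linker labelled living HeLa cells in PBS at room temperature at either 50 µM or 500 µM, using SILAC light and heavy cells in forward and reverse label swaps. Lysates were mixed, clicked to biotin-azide, trypsin-digested, enriched on neutravidin, DTT-released, alkylated and measured by LC-MS/MS on a TIMS-TOF Pro. Each lysine's R is the filtered median high-probe/low-probe MS1 peptide ratio, combined as the median over forward and reverse replicates, with 20 as the upper limit.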

UniProt Q13421, sequence (Q13421 whole entry): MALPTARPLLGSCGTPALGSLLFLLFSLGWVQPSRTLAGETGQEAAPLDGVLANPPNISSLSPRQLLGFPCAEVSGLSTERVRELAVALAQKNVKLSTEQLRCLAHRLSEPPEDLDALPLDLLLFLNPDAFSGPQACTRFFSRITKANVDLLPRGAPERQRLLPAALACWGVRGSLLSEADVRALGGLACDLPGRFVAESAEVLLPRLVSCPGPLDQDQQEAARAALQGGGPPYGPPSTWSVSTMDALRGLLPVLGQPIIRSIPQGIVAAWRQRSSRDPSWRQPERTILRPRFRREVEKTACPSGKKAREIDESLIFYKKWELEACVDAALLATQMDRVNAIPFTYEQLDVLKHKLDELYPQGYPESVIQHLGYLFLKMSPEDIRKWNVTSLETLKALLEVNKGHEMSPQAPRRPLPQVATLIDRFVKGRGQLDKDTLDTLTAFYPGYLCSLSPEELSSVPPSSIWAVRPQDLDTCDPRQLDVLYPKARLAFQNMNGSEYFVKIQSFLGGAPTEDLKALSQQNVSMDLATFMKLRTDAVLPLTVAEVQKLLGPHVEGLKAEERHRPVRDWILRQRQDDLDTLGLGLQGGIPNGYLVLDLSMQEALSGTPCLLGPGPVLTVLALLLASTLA
UniProt P35579, sequence (P35579 whole entry): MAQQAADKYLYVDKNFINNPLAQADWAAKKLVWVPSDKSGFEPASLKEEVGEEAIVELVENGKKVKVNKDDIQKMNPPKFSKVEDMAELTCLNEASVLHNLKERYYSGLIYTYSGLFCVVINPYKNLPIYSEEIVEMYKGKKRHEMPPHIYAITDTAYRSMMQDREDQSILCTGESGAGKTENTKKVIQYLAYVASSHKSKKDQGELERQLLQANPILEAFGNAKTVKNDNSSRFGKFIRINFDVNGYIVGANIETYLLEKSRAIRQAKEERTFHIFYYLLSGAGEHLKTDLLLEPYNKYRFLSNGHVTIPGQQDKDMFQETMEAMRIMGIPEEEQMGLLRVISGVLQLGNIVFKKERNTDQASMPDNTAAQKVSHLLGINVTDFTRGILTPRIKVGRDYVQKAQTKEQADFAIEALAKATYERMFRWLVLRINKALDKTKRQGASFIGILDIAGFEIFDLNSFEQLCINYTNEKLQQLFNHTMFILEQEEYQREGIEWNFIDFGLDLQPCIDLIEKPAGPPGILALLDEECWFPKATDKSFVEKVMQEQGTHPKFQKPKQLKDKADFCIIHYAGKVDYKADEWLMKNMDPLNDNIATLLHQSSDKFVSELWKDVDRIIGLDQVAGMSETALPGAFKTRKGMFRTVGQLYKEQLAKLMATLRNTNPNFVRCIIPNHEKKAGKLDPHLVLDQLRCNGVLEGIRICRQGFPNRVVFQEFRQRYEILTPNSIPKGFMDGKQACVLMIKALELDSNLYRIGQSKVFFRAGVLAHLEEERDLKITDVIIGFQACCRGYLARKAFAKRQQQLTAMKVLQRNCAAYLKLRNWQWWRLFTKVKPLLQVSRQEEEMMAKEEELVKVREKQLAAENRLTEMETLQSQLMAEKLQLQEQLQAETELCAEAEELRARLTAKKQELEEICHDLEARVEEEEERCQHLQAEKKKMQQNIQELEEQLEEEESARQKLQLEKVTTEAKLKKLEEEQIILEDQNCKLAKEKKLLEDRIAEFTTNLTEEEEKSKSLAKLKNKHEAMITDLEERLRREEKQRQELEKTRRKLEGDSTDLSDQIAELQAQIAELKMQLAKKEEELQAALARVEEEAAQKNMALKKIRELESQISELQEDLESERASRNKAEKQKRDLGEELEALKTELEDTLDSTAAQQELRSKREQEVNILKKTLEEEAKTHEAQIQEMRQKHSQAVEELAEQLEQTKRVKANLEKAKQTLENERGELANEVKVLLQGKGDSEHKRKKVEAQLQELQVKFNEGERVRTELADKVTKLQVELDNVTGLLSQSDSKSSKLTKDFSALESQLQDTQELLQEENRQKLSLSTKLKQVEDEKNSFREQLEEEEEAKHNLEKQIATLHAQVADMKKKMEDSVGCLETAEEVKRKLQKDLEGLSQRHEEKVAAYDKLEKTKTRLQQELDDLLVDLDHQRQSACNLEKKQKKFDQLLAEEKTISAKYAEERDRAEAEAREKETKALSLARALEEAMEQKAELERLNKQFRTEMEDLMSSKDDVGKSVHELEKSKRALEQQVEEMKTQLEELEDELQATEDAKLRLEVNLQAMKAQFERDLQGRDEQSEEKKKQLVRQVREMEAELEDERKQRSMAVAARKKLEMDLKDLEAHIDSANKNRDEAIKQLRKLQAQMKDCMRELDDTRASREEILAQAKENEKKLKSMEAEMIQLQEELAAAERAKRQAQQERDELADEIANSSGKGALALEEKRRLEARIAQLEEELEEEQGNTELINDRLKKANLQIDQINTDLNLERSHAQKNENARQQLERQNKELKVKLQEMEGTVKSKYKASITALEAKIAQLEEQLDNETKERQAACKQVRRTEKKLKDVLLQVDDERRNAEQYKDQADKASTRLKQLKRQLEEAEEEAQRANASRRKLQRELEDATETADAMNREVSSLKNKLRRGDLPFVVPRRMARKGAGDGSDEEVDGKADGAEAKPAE
UniProt P55285, sequence (P55285 whole entry): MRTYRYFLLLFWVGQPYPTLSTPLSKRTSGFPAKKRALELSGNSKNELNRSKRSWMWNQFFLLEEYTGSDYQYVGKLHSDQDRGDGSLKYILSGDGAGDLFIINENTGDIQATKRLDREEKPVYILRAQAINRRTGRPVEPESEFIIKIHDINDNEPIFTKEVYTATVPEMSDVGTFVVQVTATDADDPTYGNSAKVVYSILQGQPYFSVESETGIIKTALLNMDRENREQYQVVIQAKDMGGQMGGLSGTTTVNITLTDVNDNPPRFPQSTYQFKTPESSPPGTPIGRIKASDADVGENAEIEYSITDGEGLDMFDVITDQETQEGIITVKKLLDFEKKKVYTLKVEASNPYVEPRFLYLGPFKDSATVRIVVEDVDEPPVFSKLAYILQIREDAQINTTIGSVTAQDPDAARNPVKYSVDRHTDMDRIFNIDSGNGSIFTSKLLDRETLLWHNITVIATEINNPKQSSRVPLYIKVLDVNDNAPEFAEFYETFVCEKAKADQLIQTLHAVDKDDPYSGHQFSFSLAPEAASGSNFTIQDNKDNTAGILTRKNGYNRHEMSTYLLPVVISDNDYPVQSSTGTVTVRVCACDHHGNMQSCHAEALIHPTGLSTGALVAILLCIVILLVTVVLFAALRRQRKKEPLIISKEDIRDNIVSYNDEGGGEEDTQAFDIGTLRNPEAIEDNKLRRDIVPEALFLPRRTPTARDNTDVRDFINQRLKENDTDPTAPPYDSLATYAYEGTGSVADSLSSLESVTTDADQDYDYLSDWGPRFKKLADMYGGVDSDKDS
UniProt P05787, sequence (P05787 whole entry): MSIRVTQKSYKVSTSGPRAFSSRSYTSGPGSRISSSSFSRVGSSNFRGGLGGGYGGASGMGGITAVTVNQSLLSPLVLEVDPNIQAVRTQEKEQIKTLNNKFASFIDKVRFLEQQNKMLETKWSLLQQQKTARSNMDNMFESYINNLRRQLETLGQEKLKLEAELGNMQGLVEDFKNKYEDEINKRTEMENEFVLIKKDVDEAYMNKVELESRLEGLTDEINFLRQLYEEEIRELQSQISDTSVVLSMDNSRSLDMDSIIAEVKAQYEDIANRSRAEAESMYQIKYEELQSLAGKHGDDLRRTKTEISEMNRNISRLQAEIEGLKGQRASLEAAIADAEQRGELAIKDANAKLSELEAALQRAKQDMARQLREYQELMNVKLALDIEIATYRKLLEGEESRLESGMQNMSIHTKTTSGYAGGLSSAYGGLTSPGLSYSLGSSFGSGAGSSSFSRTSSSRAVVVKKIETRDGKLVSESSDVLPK
UniProt Q86UE4, sequence (Q86UE4 whole entry): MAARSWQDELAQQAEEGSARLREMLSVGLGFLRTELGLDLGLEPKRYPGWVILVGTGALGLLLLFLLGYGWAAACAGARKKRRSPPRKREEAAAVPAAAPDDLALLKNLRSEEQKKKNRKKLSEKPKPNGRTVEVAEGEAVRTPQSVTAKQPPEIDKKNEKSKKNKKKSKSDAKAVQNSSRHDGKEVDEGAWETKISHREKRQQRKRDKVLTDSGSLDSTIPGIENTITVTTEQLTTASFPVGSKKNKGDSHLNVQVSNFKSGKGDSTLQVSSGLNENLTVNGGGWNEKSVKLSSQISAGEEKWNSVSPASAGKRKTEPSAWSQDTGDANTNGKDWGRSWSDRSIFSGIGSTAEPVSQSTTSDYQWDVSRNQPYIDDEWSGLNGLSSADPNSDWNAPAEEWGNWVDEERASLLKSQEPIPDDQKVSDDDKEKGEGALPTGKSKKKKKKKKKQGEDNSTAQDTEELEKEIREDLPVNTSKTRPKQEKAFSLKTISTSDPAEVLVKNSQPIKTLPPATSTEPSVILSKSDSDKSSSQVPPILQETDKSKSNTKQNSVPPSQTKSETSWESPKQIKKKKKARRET
UniProt P08962, sequence (P08962 whole entry): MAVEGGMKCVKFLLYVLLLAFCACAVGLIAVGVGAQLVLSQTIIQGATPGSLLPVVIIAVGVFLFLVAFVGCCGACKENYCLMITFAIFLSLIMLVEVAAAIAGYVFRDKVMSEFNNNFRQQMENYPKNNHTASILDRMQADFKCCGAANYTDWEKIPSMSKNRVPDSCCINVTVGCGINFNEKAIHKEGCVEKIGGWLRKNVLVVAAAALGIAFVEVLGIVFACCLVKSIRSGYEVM
UniProt P22087, sequence (P22087 whole entry): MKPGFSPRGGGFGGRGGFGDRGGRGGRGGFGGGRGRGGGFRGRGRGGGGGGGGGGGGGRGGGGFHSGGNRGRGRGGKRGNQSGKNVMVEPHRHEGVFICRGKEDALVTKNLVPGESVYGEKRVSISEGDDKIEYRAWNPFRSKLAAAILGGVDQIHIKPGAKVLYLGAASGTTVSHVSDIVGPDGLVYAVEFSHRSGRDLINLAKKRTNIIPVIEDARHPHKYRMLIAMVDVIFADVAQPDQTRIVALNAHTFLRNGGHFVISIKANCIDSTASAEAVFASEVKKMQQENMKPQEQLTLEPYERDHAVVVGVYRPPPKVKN

Target	lysine labeling ratio R10:1
UniProt P55285 (lysine site: K121)	4.12 (inactive)
UniProt O60245 (lysine site: K223)	5.15 (inactive)
FASN (lysine site: K673) (UniProt P49327)	2.24 (inactive)
MYH9 (lysine site: K1387) (UniProt P35579)	1.88 (active)
UniProt P25705 (lysine site: K434)	1.73 (active)
EZR (lysine site: K438) (UniProt P15311)	3.51 (inactive)
F2 (lysine site: K599) (UniProt P00734)	6.29 (inactive)
UniProt P20591 (lysine site: K505)	2.52 (inactive)
TLN1 (lysine site: K1332) (UniProt Q9Y490)	5.83 (inactive)
CDCP1 (lysine site: K71) (UniProt Q9H5V8)	2.07 (inactive)
FBL (lysine site: K84) (UniProt P22087)	3.62 (inactive)
IGF2R (lysine site: K1924) (UniProt P11717)	3.04 (inactive)
UniProt Q99653 (lysine site: K188)	1.18 (active)
LAMB1 (lysine site: K215) (UniProt P07942)	2.29 (inactive)
SPTBN1 (lysine site: K1459) (UniProt Q01082)	0.588 (active)
PPIA (lysine site: K155) (UniProt P62937)	2.47 (inactive)
UniProt P05787 (lysine site: K304)	7.25 (inactive)
RPL22 (lysine site: K80) (UniProt P35268)	2.72 (inactive)
IDH2 (lysine site: K384) (UniProt P48735)	3.48 (inactive)
HSPA5 (lysine site: K353) (UniProt P11021)	3.4 (inactive)

Target	lysine labeling ratio R10:1
ICAM1 (lysine site: K359) (UniProt P05362)	3.71 (inactive)
UniProt P48047 (lysine site: K60)	2.17 (inactive)
TFRC (lysine site: K672) (UniProt P02786)	3 (inactive)
INSR (lysine site: K476) (UniProt P06213)	1.75 (active)
UniProt P54851 (lysine site: K129)	4.76 (inactive)
NUMA1 (lysine site: K1024) (UniProt Q14980)	1.17 (active)
CACYBP (lysine site: K220) (UniProt Q9HB71)	1.74 (active)
UniProt Q15149 (lysine site: K4027)	2.34 (inactive)
UniProt Q15149 (lysine site: K3968)	2.71 (inactive)
MSLN (lysine site: K306) (UniProt Q13421)	1.74 (active)
CELSR2 (lysine site: K2183) (UniProt Q9HCU4)	4.05 (inactive)
ITGB1 (lysine site: K90) (UniProt P05556)	3.53 (inactive)
FLOT1 (lysine site: K184) (UniProt O75955)	1.83 (active)
CD63 (lysine site: K194) (UniProt P08962)	2.39 (inactive)
GANAB (lysine site: K491) (UniProt Q14697)	1.12 (active)
UniProt P35908 (lysine site: K580)	5.72 (inactive)
MYH9 (lysine site: K1246) (UniProt P35579)	0.944 (active)
MSLN (lysine site: K487) (UniProt Q13421)	6.18 (inactive)
MTDH (lysine site: K195) (UniProt Q86UE4)	1.36 (active)
PTPRM (lysine site: K231) (UniProt P28827)	1.53 (active)
